Data on 40 compounds can be found in PubChem BioAssay (NCATS).

Molecules are shown by their SMILES. Inconclusive results are not listed. Entries that show only a call come without a potency. Calls of active or inactive are those of the source. The call rests on the fitted dose curve; in most records, active means well fitted inhibition curve with a large enough effect; inconclusive means small, poorly fitted or top-dose-only effect; inactive means no such curve, though single readings can be large or run the other way. Where a SMILES comes first, the peptide text is derived from it. Bridges are numbered along the chain shown (N, C = ends). [ ]: non-standard residue; d: D form. The star is where a group is joined. X1 = CCC(C)C(N)C1=NC(C(=O)*)CS1; dOrn = NCCC[C@@H](N)C(=O)O
Potency means the concentration at half of the fitted maximal effect.

This test can be described thus: qHTS to identify inhibitors of the type 1 interferon - major histocompatibility complex class I in skeletal muscle: primary screen against the NCATS Mechanism Interrogation Plate v5.0 (MIPE) Libary (AID 1347411). Further: nearly all actives have a fitted effect of over 65% in size. The settings on record: iHSKM cells + IFN-b, HiBiT-tagged MHC-I luminescence, 24 h; series mostly up to 45.8 µM. The source says: Assay Submitter (PI): Travis B. Kinder Ph.D. & James Inglese Ph.D.
Assay Development and Screening Technology Laboratory (ADST)
National Center for Advancing Translational Sciences (NCATS), Rockville, MD
National Institute of Health (NIH), Bethesda, Maryland
Idiopathic inflammatory myopathies, collectively referred to as myositis, are a group of rare autoimmune diseases characterized by skeletal muscle inflammation, weakness, and usually accompanied by systemic pathologies of the skin, lungs, or vasculature. Current immunosuppressive therapies and glucocorticoids are often not curative and are accompanied by harsh side effects, especially in children with juvenile myositis. We initiated a drug repurposing and development program to identify more targeted, less toxic therapeutics to treat myositis. Although its cause is not known, muscle from a subset of patients have an abundance of the inflammatory type 1 interferon (IFN) and a down-stream product major histocompatibility complex class I (MHC class I), which are both thought to contribute to damage and weakness. We conducted quantitative high throughput screening on 6,576 compounds (4,679 unique) through a series of cell-based assays to identify those that inhibit the IFN-stimulated expression of MHC class I in muscle precursor cells (myoblasts). The compound identification and evaluation strategy utilized a primary screen with reporter-tagged MHC class I in genome-engineered myoblasts, ATP content counter screen for viability, HLA-ABC immunofluorescence secondary screen, and HLA-B RT-qPCR tertiary screen.
The primary screen utilized CRISPR/Cas9 genome-engineering of immortalized human myoblasts, C25cl48, where a pro-luminescent reporter HiBit was fused to the C-terminus of endogenous MHC class I allele HLA-B*08:01 (HLA-B HiBit myoblasts). HiBit is an 11 amino acid fragment of NanoLuc luminescent reporter (Promega Corporation), and when complexed to the larger LgBit fragment, the reconstituted enzyme produces light in the presence of furimazine substrate (Schwinn et al., 2018). Briefly, HLA-B HiBit myoblasts were plated into 1536-well plates, treated with 4.0 ng/ml human IFN-beta and 2,480 compounds from the NCATS Mechanism Interrogation Plate v5.0 (MIPE5.0) in an 11-point, 1:3 titration with a high final concentration of 46 uM. After 24 hrs of treatment, cells were assayed by Nano-Glo HiBiT Lytic Detection System (Promega) and luminescence measured by a ViewLux 1430 Ultra HTS (Perkin Elmer).
Schwinn MK, Machleidt T, Zimmerman K, Eggers CT, Dixon AS, Hurst R, Hall MP, Encell LP, Binkowski BF, Wood K V. 2018. CRISPR-Mediated Tagging of Endogenous Proteins with a Luminescent Peptide. ACS Chem Biol 13:467-474. doi:10.1021/acschembio.7b00549
PROTOCOL TABLE (as described by Inglese et al., 2007)
SEQUENCE No. (e.g., 1, 2, 3, etc.); […] (e.g., Cells, Incubation, Reagent, etc.); VALUE; DESCRIPTION
1a; Cells; 5 uL; Use a Multidrop Combi (Thermo Scientific) to seed 300 cells/well into 24 Greiner 1536 well white/solid bottom, high base, TC plates in 5 ul/well of iHSKM growth medium (GM) without dexamethasone into columns 1+2. Add metal lids with gas-exchange holes
1b; Cells; 5 uL; Use a Multidrop Combi (Thermo Scientific) to seed 300 cells/well into 24 Greiner 1536 well white/solid bottom, high base, TC plates in 5 ul/well of iHSKM GM without dexamethasone + 4 ng/ml IFN-b into columns 3 - 48. Add metal lids with gas-exchange holes
2; Incubate; 1 hr; Incubate at 37 C, 5% CO2, 95% RH
3; Compounds; 23 nl; Use Pin Tool (Wako) to transfer DMSO control, ruxolitinib IFN-b inhibitor control [High Concentration = 80 uM final, 16-pt, 1:2 in duplicate], and library compounds in DMSO
4; Incubate; 24 hrs; Incubate at 37 C, 5% CO2, 95% RH
5; Dispense; 2.5 ul; Use BioRAPTR FRD (Beckman Coulter) to add HiBit lytic reagent
6; Incubate; 10 min; Incubate in the dark at ambient temperature for lysis
7; Detector; 5 sec; Measure luminescence with ViewLux 1430 Ultra HTS (Perkin Elmer). […]
As to `C=C1CC[C@@H]2[C@](C)(CO)[C@H](O)CC[C@@]2(C)[C@@H]1C/C=C1/C(=O)OC[C@H]1O`, the Potency is 11.7 µM (active).

Regarding `OC[C@H]1O[C@@H](n2cnc3c2NC=NC[C@H]3O)C[C@@H]1O`, the Potency entry is “inactive”.

On to `O=C(NCC(=O)N1CC[C@H](NC2CCC(O)(c3ccc(-c4ncccn4)cn3)CC2)C1)c1cccc(C(F)(F)F)c1` (stereo not given in full), for which the Potency entry was “inactive”.

`O=C(O)c1cnn(-c2nc3cc(OC(F)(F)F)c(Cl)cc3[nH]2)c1`: the Potency entry was “inactive”.

On to `Cc1nnc(C(C)C)n1C1CC2CCC(C1)N2CC[C@H](NC(=O)C1CCC(F)(F)CC1)c1ccccc1` (stereo not given in full), for which the Potency entry was “inactive”.

Regarding `CN1C(=O)N[C@@H](Cc2c[nH]c3c(Cl)cccc23)C1=O`, the Potency result is “inactive”.

For `CCOC(=O)[C@H]1O[C@@H]1C(=O)N[C@@H](CC(C)C)C(=O)NCCC(C)C`, the Potency result was “inactive”.

On to `NS(=O)(=O)NCCNc1nonc1C(=Nc1ccc(F)c(Br)c1)NO`, for which the Potency result is “inactive”.

Turning to `O=C(c1ccc(NS(=O)(=O)c2cccc3cccnc23)cc1)N1CCN(CC2CC2)CC1`, the Potency entry was “inactive”.

`C[C@H]1CN(C[C@H](Cc2ccccc2)C(=O)NCC(=O)O)CC[C@@]1(C)c1cccc(O)c1`: the Potency result is “inactive”.

For the compound `CCN(c1cc(C#CCN2CCOCC2)cc(C(=O)NCc2c(C)cc(C)[nH]c2=O)c1C)C1CCC(N(C)CCOC)CC1` (stereo not given), the Potency entry was “inactive”.

With `N#Cc1ccnc(N2C(=O)CC[C@H]2C(=O)N(c2cncc(F)c2)[C@H](C(=O)NC2CC(F)(F)C2)c2ccccc2Cl)c1`, the Potency result was “inactive”.

On to `NC1CCC(N[C@@H]2C[C@H]2c2ccccc2)CC1` (stereo not given in full), for which the Potency entry is “inactive”.

As for `O=C(C1CC1)N1CC[C@@H](Cc2n[nH]c(=O)n2-c2ccc(-c3ccc4occc4c3)cc2)C1`, the Potency result is “inactive”.

For the compound `O=C(O)c1ccc(CCCc2ccc(OCCc3ccc(F)cc3)cc2)o1`, the Potency entry was “inactive”.

Turning to `CCC(C)C(N)C1=NC(C(=O)N[C@@H](CC(C)C)C(=O)N[C@H](CCC(=O)O)C(=O)N[C@H](C(=O)N[C@H]2CCCCNC(=O)[C@H](CC(N)=O)NC(=O)[C@@H](CC(=O)O)NC(=O)[C@H](Cc3cnc[nH]3)NC(=O)[C@@H](Cc3ccccc3)NC(=O)[C@H]([C@@H](C)CC)NC(=O)[C@@H](CCCN)NC2=O)[C@@H](C)CC)CS1` (stereo not given in full) (X1-L[dE]IK[dOrn]I[dF]H[dD]N; lactam 4-C), the Potency entry is “inactive”.

For the compound `CNC(=O)c1ccc(Nc2ncc(C(F)(F)F)c(NCc3nccnc3N(C)S(C)(=O)=O)n2)cc1`, the Potency was 5.23 µM (active).

As to `CN(C)C/C=C/C(=O)Nc1ccc(C(=O)Nc2cccc(Nc3ncc(Cl)c(-c4c[nH]c5ccccc45)n3)c2)cc1`, the Potency was 0.294 µM (active).

Take `CON(C)C(=O)N1N=C(c2cc(F)ccc2F)S[C@@]1(CCCN)c1ccccc1`: the Potency entry is “inactive”.

As for `CC(C)(O)CNc1nc(Nc2ccnc(C(F)(F)F)c2)nc(-c2cccc(C(F)(F)F)n2)n1`, the Potency result is “inactive”.

On to `COc1ccc2cc(OCC3(C(=O)O)CN(C(=O)c4ccc(F)cc4)C3)ccc2c1`, for which the Potency result is “inactive”.

On to `O=c1ccn([C@@H]2O[C@H](CO)[C@@H](O)[C@H]2O)c(=O)[nH]1`, for which the Potency entry was “inactive”.

Turning to `CC1(C)O[C@@H]2C[C@H]3[C@@H]4CCC5=CC(=O)C=C[C@]5(C)[C@H]4[C@@H](O)C[C@]3(C)[C@]2(C(=O)CO)O1`, the Potency result was “inactive”.

Consider `Nc1ccn([C@@H]2C(F)=C(CO)[C@@H](O)[C@H]2O)c(=O)n1`, for which the Potency entry is “inactive”.

Consider `CCOC(=O)c1ccnc(CNCC(=O)N(CC)CCN(C)C)c1`, for which the Potency result was “inactive”.

As for `OCc1ccccc1O[C@@H]1O[C@H](CO)[C@@H](O)[C@H](O)[C@H]1O`, the Potency entry is “inactive”.

`O=C(O)C[C@H](O)C[C@H](O)/C=C/c1c(C2CC2)nc2ccccc2c1-c1ccc(F)cc1`: the Potency entry was “inactive”.

Take `CC1=C(/C=C/C(C)=C/C=C/C(C)=C/C=C/C=C(C)/C=C/C=C(C)/C=C/C2=C(C)CCCC2(C)C)C(C)(C)CCC1`: the Potency result is “inactive”.

`CCNC(=O)CCC/C=C\C[C@@H]1[C@@H](/C=C/C(O)CCc2ccccc2)[C@@H](O)C[C@@H]1O` (stereo not given in full): the Potency result is “inactive”.

Turning to `O=C(NC[C@H](O)CN1CCc2ccccc2C1)c1cc(NC2COC2)ncn1`, the Potency result was “inactive”.

In the case of `Cc1cc(C)cc(NC(=O)Cc2ccc(OC(C)(C)C(=O)O)cc2)c1`, the Potency entry was “inactive”.

In the case of `CNc1nc(Nc2cnn([C@H]3CCN(C4COC4)C[C@@H]3F)c2Cl)ncc1C(F)(F)F`, the Potency result was “inactive”.

Turning to `COc1cc2c(Nc3ccc(Cl)c(Cl)c3F)ncnc2cc1OCC1C[C@@H]2CN(C)C[C@@H]2C1` (stereo not given in full), the Potency is 20.8 µM (active).

As for `CN(NC(=O)CC(=O)NN(C)C(=S)c1ccccc1)C(=S)c1ccccc1`, the Potency result is “inactive”.

For the compound `CCCCN(CCCC)C(=O)CN1C[C@H](c2ccc3c(c2)OCO3)[C@@H](C(=O)O)[C@@H]1c1ccc(OC)cc1`, the Potency result is “inactive”.

For `C[C@H]1[C@H](C)CC[C@]2(C(=O)O)CC[C@]3(C)C(=CC[C@@H]4[C@@]5(C)C[C@@H](O)[C@H](O)[C@@](C)(CO)[C@@H]5CC[C@]43C)[C@H]12`, the Potency entry was “inactive”.

As for `C[C@H](CCC(=O)O)[C@H]1CC[C@H]2[C@@H]3[C@H](O)C[C@@H]4C[C@H](O)CC[C@]4(C)[C@H]3CC[C@]12C`, the Potency result is “inactive”.

`CCCCC(=O)OCC(=O)[C@]1(O)Cc2c(O)c3c(c(O)c2[C@@H](O[C@H]2C[C@H](NC(=O)C(F)(F)F)[C@H](O)[C@H](C)O2)C1)C(=O)c1c(OC)cccc1C3=O`: the Potency is 10.4 µM (active).

`Cc1nn(C)c(COc2ccc(N3CCN(S(=O)(=O)N(C)C)CC3)cc2)c1-c1cccc2c(CCCOc3cccc4ccccc34)c(C(=O)O)n(CCN3CCOCC3)c12`: the Potency result is “inactive”.

Consider `CCS(=O)(=O)N1CCC([C@@H](C)n2c(C)c(C(=O)NCc3c(OC)cc(C)[nH]c3=O)c3ccccc32)CC1`, for which the Potency entry was “inactive”.
